Data reported in the supplement of paper PMC10849652.
About 7,900 targets were measured; listed, in parts, are those with a hit and a random draw of the rest. About 0.6% of all pairs of compound and target were hits.

Each target was assayed with Cc1cc(SCc2sc(-c3ccc(C(F)(F)F)cc3)nc2C)ccc1OCC(=O)O (assay: log2 fold change, soluble protein after heating vs DMSO (PISA); higher = thermal stabilisation; K562 cells, 10 uM, 30 min; active = over 0.2 and 3.5 SD of the protein, either way, in both replicates (recomputed)).
Method in brief: (§1)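 For each measurement, 10 μM compound was applied for 30 min to K562 cells at 2×10^6 cells/mL. Aliquots were heated for 3 min across 48°C-58°C, pooled, and extracted in PBS with 0.5% NP-40 at 4°C; the supernatant after 21,000xg for 90 min was soluble protein. This was quantified by TMTpro 16plex LC-MS/MS with channel sums equalised, and thermal stability was reported relative to control samples from duplicates, on a log2 fold-change scale.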

Chain of UniProt Q9BWG4 (Q9BWG4 whole entry, looked up): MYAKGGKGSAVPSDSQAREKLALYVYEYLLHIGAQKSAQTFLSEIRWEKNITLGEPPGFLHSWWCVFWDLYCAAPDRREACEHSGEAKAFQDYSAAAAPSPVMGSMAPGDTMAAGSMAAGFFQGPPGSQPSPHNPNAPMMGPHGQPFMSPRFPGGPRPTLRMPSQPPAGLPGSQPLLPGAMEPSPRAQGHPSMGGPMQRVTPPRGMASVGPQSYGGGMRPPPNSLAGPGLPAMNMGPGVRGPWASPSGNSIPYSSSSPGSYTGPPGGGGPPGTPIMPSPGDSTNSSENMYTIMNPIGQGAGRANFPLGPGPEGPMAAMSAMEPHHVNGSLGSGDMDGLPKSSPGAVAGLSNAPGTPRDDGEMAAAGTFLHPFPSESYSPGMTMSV
Chain of UniProt Q13428 (Q13428 whole entry, looked up): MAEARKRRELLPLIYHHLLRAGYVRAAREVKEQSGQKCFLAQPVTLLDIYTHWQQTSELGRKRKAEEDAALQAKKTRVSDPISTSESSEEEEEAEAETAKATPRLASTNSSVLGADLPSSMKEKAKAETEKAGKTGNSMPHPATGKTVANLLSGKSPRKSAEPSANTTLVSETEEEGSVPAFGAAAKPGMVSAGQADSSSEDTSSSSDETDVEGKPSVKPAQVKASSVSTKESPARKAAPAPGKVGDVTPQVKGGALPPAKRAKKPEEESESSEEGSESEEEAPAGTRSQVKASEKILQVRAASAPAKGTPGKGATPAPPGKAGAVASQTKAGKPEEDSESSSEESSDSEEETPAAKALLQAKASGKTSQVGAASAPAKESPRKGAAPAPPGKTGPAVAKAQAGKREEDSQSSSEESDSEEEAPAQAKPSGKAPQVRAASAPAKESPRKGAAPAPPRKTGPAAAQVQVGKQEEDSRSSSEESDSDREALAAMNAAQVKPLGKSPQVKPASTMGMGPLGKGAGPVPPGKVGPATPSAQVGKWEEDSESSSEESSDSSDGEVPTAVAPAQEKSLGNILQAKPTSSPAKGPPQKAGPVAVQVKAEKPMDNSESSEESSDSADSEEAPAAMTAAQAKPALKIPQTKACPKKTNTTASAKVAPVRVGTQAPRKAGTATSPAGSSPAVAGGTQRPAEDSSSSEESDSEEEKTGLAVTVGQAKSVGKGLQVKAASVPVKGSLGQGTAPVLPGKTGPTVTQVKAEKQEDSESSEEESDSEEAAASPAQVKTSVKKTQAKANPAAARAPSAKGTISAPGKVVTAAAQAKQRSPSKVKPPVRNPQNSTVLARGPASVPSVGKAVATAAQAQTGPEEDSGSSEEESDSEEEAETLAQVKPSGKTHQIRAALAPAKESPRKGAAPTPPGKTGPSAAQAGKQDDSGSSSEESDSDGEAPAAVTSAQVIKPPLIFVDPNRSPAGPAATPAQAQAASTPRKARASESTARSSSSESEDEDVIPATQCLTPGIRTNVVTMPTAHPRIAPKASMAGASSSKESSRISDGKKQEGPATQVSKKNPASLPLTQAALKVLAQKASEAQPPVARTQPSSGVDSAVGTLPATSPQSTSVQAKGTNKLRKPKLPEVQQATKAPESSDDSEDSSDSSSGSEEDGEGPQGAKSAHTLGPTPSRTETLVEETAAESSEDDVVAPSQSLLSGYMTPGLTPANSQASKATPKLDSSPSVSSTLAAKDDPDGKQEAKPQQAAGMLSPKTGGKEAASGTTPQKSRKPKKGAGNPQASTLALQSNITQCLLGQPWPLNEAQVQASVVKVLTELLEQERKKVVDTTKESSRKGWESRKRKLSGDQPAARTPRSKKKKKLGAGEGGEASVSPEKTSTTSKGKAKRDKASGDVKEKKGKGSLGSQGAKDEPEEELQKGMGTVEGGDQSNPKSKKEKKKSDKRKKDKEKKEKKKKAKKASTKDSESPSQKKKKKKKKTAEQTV
Chain of UniProt Q6ZRS2 (Q6ZRS2 whole entry, looked up): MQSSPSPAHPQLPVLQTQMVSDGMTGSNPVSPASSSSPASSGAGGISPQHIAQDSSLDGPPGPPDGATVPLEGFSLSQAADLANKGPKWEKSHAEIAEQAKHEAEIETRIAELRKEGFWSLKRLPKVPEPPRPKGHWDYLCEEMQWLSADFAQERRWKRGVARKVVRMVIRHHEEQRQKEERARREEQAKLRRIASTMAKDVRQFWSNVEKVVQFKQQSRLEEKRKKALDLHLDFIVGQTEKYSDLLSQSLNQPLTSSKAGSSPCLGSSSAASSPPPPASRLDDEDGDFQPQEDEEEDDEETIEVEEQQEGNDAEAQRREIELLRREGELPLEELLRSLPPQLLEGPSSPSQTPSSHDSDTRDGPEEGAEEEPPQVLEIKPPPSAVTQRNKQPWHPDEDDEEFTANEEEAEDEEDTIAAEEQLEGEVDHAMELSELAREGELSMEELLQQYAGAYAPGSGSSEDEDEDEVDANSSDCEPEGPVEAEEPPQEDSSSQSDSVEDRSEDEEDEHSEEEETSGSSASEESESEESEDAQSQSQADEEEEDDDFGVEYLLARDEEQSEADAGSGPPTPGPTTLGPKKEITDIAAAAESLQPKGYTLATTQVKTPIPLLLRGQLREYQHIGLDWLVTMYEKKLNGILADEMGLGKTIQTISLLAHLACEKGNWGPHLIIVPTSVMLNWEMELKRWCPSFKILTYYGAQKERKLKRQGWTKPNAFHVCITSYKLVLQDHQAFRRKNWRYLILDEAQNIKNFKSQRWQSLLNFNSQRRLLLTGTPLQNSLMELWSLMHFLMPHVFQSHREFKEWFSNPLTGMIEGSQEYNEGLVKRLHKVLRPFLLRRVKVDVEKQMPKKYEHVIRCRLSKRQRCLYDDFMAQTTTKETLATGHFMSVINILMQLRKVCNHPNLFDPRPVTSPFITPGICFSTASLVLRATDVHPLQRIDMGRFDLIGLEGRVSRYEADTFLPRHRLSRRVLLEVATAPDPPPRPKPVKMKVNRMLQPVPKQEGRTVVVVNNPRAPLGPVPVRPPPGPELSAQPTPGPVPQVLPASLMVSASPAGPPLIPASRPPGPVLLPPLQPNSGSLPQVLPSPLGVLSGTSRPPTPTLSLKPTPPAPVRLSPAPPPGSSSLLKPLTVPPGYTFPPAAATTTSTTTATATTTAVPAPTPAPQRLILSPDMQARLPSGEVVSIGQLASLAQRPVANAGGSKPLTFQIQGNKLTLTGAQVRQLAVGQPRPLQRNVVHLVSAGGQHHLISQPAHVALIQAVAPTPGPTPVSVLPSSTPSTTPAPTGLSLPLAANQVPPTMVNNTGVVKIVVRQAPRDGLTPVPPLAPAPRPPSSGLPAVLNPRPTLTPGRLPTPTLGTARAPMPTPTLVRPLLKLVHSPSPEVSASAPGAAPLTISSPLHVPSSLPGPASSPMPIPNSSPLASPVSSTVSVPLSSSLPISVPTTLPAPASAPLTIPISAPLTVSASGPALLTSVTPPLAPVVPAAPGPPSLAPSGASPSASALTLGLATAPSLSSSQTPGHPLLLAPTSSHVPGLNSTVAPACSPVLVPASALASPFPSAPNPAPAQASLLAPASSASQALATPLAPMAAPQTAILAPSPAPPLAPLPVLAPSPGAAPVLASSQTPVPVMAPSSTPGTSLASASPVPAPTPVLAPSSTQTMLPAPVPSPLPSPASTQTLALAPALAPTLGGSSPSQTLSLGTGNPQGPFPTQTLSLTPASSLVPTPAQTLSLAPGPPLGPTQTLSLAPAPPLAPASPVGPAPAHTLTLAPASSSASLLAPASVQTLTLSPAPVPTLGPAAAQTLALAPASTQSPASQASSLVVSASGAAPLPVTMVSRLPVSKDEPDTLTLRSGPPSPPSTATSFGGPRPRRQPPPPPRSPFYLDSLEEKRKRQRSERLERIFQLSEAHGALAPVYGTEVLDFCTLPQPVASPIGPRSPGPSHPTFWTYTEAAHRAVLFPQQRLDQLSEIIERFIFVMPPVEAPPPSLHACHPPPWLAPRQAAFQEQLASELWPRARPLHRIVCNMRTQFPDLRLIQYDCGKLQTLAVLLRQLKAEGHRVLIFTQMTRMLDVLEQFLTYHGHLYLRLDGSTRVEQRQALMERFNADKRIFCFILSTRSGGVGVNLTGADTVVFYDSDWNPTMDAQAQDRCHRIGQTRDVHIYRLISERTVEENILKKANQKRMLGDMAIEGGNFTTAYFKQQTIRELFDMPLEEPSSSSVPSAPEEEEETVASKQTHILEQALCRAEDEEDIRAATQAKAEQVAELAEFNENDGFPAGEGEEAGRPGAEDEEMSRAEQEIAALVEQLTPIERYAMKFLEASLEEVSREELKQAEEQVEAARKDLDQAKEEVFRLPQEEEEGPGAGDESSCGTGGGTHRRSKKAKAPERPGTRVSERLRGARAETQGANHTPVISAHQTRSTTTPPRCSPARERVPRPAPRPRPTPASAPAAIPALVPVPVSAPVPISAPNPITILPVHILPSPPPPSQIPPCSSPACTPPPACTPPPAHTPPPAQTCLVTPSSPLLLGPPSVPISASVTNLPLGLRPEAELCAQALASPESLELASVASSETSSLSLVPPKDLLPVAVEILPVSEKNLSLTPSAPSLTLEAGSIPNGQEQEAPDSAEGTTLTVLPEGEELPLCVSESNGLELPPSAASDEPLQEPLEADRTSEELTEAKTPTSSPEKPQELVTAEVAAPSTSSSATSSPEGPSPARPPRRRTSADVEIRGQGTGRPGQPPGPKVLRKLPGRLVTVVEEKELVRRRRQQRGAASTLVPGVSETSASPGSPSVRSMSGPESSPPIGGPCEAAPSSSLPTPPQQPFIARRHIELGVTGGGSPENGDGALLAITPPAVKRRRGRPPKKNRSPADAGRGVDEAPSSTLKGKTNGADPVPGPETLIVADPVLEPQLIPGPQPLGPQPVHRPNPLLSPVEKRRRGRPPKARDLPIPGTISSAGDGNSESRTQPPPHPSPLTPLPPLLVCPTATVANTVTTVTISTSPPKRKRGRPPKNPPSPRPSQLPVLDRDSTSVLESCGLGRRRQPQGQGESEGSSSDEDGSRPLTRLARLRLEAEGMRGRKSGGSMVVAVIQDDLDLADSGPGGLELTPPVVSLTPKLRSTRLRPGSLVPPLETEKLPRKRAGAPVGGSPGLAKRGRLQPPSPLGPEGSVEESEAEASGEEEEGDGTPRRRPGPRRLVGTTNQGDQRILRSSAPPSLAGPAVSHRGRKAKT

Target	log2 fold change
TACC2 (UniProt O95359)	-0.005 (inactive)
TK1 (UniProt K7ERV3)	-0.041 (inactive)
SSBP4 (UniProt Q9BWG4)	0.123 (inactive)
TAF6L (UniProt Q9Y6J9)	-0.121 (inactive)

Each target was assayed with Cc1ccc(-n2nc(C(C)(C)C)cc2NC(=O)Nc2ccc(OCCN3CCOCC3)c3ccccc23)cc1 [doramapimod] in the same assay as above.
Method in brief: as §1

Target	log2 fold change
SLC35B1 isoform 2 (UniProt P78383)	-0.061 (inactive)
SNX2 isoform 2 (UniProt O60749)	0.17 (inactive)
SMPD4 isoform 2 (UniProt Q9NXE4)	0.027 (inactive)
SPIRE1 (UniProt Q08AE8)	0.096 (inactive)
SLC8B1 (UniProt Q6J4K2)	0.046 (inactive)
SNRK (UniProt Q9NRH2)	0.001 (inactive)
TAOK2 (UniProt Q9UL54)	-0.036 (inactive)
SPIN4 (UniProt Q56A73)	-0.213 (inactive)
SRCAP (UniProt Q6ZRS2)	0.051 (inactive)
TENT5C (UniProt Q5VWP2)	0.061 (inactive)
THAP9 (UniProt Q9H5L6)	0.041 (inactive)
TBP (UniProt P20226)	-0.023 (inactive)
SREBF1 isoform 4 (UniProt P36956)	0.098 (inactive)
SMARCB1 (UniProt Q12824)	0.049 (inactive)
SYK (UniProt P43405)	0.179 (inactive)
TCOF1 isoform 6 (UniProt Q13428)	-0.068 (inactive)
SLC35B4 (UniProt Q969S0)	0.038 (inactive)
TEX30 (UniProt Q5JUR7)	0.059 (inactive)
SP2 (UniProt Q02086)	-0.06 (inactive)
STK17B (UniProt O94768)	-0.085 (inactive)
SSBP4 (UniProt Q9BWG4)	0.103 (inactive)

Each target was assayed with Cc1ccc(C(=O)N(CCCN)[C@@H](c2nc3cc(Cl)ccc3c(=O)n2Cc2ccccc2)C(C)C)cc1 [ispinesib] in the same assay as above.
Method in brief: as §1

Target	log2 fold change
SLC35B1 isoform 2 (UniProt P78383)	-0.043 (inactive)
TC2N (UniProt Q8N9U0)	-0.071 (inactive)
SPIRE1 (UniProt Q08AE8)	-0.073 (inactive)
TCOF1 isoform 3 (UniProt Q13428)	-0.185 (inactive)
SLC8B1 (UniProt Q6J4K2)	-0.477 (active)
TAOK2 (UniProt Q9UL54)	0.035 (inactive)
SRCAP (UniProt Q6ZRS2)	0 (inactive)
TENT5C (UniProt Q5VWP2)	0.055 (inactive)
THAP9 (UniProt Q9H5L6)	-0.21 (inactive)
TBP (UniProt P20226)	-0.006 (inactive)
SYK (UniProt P43405)	-0.216 (inactive)
TCOF1 isoform 6 (UniProt Q13428)	-0.122 (inactive)
TIMM10B (UniProt Q9Y5J6)	0.077 (inactive)
SLC35F6 (UniProt Q8N357)	-0.083 (inactive)
TEX30 (UniProt Q5JUR7)	-0.295 (inactive)
TM7SF2 (UniProt O76062)	-0.451 (inactive)
SMIM20 isoform 2 (UniProt Q8N5G0)	0.089 (inactive)
TMBIM1 (UniProt Q969X1)	0.303 (inactive)
TACC2 (UniProt O95359)	0.145 (inactive)
TK1 (UniProt K7ERV3)	0.005 (inactive)
SSBP4 (UniProt Q9BWG4)	0.148 (inactive)
TAF6L (UniProt Q9Y6J9)	-0.045 (inactive)
